The source of these data is PubChem BioAssay.

Values joined by “and” are separate entries in the source; they are usually repeats but may differ in a detail not shown here. Equal entries are not always repeated. Active and inactive are the calls of the source. Unless noted, the rule behind the calls is not given here.

The nature of assay [1]: P. berghei load reduction in hepatocytes – cell-based, HepG2, luciferase luminescence, HepG2 viability, primary screen (AID 624349; in the data active = parasite load remaining mostly below about 12%, no sharp cut-off; inactive = mostly above about 10%;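 note: 100% = mean of DMSO negative control wells on the same plate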). The note with it: P. berghei liver stage in HepG2, luciferase luminescence, concentration not given here; parasite load remaining: stronger effect = lower value; viability: measured here: HepG2 viability without parasites.
A short description of assay [2]: signal quenchers or enhancers, Cy5 substrate/SSB – biochemical, NIH Clinical Collection, E. coli SSB, artefact control for HCV NS3 helicase inhibitor project (AID 743268). The note with it: Cy5-oligo bound E. coli SSB, fluorescence interference.
For assay [3], the system named is Hepatitis C virus NS3 helicase. The assay can be described thus: blockers of NS3h binding to DNA – biochemical, fluorescence polarization, NIH Clinical Collection, primary screen (AID 743270). The note with it: NS3 helicase binding to Cy5-dT15 DNA, stronger effect = higher value, concentration not given here. In general terms: Fluorescence polarisation rises when a labelled molecule tumbles more slowly, as on binding a larger partner.

The target of assay [4] is Single-stranded DNA-binding protein (Escherichia coli (strain K12)) (UniProt P0AGE0). The assay is described as follows: SSB-ssDNA binding inhibitors – biochemical, fluorescence polarization, NIH Clinical Collection, counter-screen for HCV NS3 helicase inhibitor project (AID 743271; in the data active = inhibition above about 28%). The note with it: E. coli SSB-DNA binding, stronger effect = higher value, concentration not given here.

Assay [5] can be described thus: compounds distorting NS3 helicase fluorescence signal – biochemical, NIH Clinical Collection, artefact control for HCV NS3 helicase inhibitor project (AID 743272).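 Note: HCV NS3 helicase with a Cy5 labelled single stranded DNA probe.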 The note with it: fluorescence interference counterscreen, HCV NS3 helicase assay; stronger effect = lower value. On the technique in general: The purpose of a counterscreen is to sort out artefacts and off-target activity.

A short description of assay [6]: Wnt pathway potentiators raising nuclear beta-catenin – imaging, WNT3A-conditioned medium, mouse C2C12, NPC library, primary screen (AID 1117326; in the data active = nuclear beta-catenin stimulation mostly above about 4.2%, no sharp cut-off; inactive = mostly below about 10%). The note with it: stronger effect = higher value.
A short description of assay [7]: stimulators of insulin release from INS-1E, primary screen, cell-based, 5 mM glucose, NPC library (AID 1117329;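 active = compound raises insulin release from rat beta cells at 5 mM glucose, no numeric limit stated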). The note with it: rat INS-1E insulin secretion, at 10 µM, stronger effect = higher value.
The nature of assay [8]: growth inhibition of GSK3B-pretreated HCT116 cells – cell-based, CellTiter-Glo, 0.2 to 20 µM (AID 1117336;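 active = compounds lowering colon cancer cell viability after pretreatment blocking the GSK3B kinase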). The note with it: HCT116 viability after GSK3B inhibitor, at 20 µM, stronger effect = higher value.
Assay [9] is described as follows: inhibition of endothelial tube formation, primary screen, imaging, VEGF stimulated, CD31 staining, tube area, NPC library (AID 1117340;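 active = compound that reduces growth-factor-driven endothelial tube area in a mixed cell culture, no cutoff stated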). The note with it: VEGF-stimulated ADSC/ECFC co-culture, at 10 µM, stronger effect = higher value.
The nature of assay [10]: GLP1 release stimulators, primary, NCI-H716, NPC library (AID 1117341;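 active = compound raises GLP1 secretion from the human gut endocrine cells, with no numeric limit stated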). The note with it: NCI-H716 cells, at 10 µM, stronger effect = higher value.
Assay [11] in a line: HCT116 colon cancer cell growth inhibition, primary screen, CellTiter-Glo luminescence, NPC library (AID 1117342;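 active = compounds that lower survival of HCT116 colon cancer cells in the luminescence readout, no numeric limit stated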). The note with it: at 20 µM (top of the series).
Assay [12] in a line: reduced SW480 viability measured with CellTiter-Glo, NPC library, primary (AID 1117343;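 active = compounds that lower viability of the colon cancer cells in the luminescence readout, with no numeric limit stated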). The note with it: CellTiter-Glo luminescence; at 20 µM (top of the series). A general note: In ATP-based viability assays light output follows the ATP content of the culture.
The nature of assay [13]: NPC library primary testing for decreased DLD-1 cell viability via CellTiter-Glo (AID 1117346;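 active = compounds that lower survival of DLD-1 colon cancer cells in the luminescence readout, no cutoff given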). The note with it: DLD-1 viability, CellTiter-Glo luminescence; at 20 µM (top of the series).
In assay [14] the target is 6-phosphogluconate dehydrogenase, decarboxylating (Homo sapiens) (UniProt P52209). The assay is described as follows: inhibition of human phosphogluconate dehydrogenase – biochemical, recombinant enzyme, NADPH absorbance, primary screen (AID 1159550;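 active = at least 20% inhibition of 6-phosphogluconate dehydrogenase activity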). The note with it: recombinant 6PGD, NADPH absorbance 341 nm; at 10 µM; stronger effect = higher value.
Assay [15] can be described thus: MELAS cybrid and Rieske KO viability enhancers – cell-based, MELAS cybrids, Rieske KO mouse fibroblasts, CellTiter-Glo, primary screen (AID 1508586;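 active = mean z-score across replicates of 1.96 or higher in either the MELAS or the Rieske mutant cell line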;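 note: z relative to plate mean and SD of compound and empty wells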). The note with it: low glucose.
The target of assay [16] is NAD(+) hydrolase SARM1 (Homo sapiens) (UniProt Q6SZW1). The assay is described as follows: blocking NAD cleavage by SARM1 SAM-TIR – cell lysate, NAD-Glo luminescence (AID 1508614;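 active = compound whose remaining NAD level is above about 45 nM, limit read from the data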;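 note: higher remaining NAD means stronger inhibition of SARM1 NADase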). The note with it: SAM-TIR HEK293T lysate NADase, at 1 µM, stronger effect = higher value.
Assay [17] has as its target Mitogen-activated protein kinase 7 (Homo sapiens) (UniProt Q13164). The assay is described as follows: Gal4-ERK5 driven luciferase induction – cell-based, HTS, primary screen (AID 1508626;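 active = luciferase signal above three times the same-plate solvent-only control wells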;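 note: luciferase driven by Gal4-ERK5 fusion binding five Gal4 sites before minimal TATA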). The note with it: HeLa Gal4-ERK5 transactivation, 18 h, at 5 µM, stronger effect = higher value.
The subject of another assay is F380Y. The assay is described as follows: BK channel mutant inhibitors and activators – cell-based, U2OS BacMam, thallium flux, beta subunits, selectivity assay, profiling panel (AID 1259406;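 active = thallium flux through the channel raised or lowered by more than 3 SD from vehicle-only wells, actives on both sides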;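 note: initial slope of Thallos dye fluorescence rise after thallium is added; log ratio against the mean of 0.3% DMSO vehicle wells on the same plate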). The note with it: U2OS BacMam BK variants, at 30 µM.
A short description of assay [18]: EMT-state selective cytotoxicity in co-culture – imaging, PC-3E GFP, TEM4-18 mCherry, primary screen (AID 1345086;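 active = compounds killing one labelled cell type while sparing the other, by normalised counts and ratio limits, not self-fluorescent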;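 note: cells exposed to compound for 72 h before imaging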;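 for red/green cell ratio (normalised): normalised mesenchymal count divided by normalised epithelial count so high means epithelial killing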). The note with it: PC-3E GFP / TEM4-18 mCherry co-culture, imaging cell counts, at 1 µM.
Assay [19] is described as follows: viability loss with induced miR-34 in A549 – imaging, A549 dox-inducible miR-34, nuclei and caspase counts, primary screen (AID 1347080;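 active = compounds whose cell count with miR-34 switched on is under 0.7 times the count with it off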). The note with it: A549 miR-34 inducible, Hoechst nuclei count, 48 h.
[20] abbreviates: MELAS cybrid survival, CellTiter-Glo 48 h, stronger effect = higher value.
Setting [21] is: Rieske KO mouse fibroblast survival, CellTiter-Glo 72 h.

Chain of 6-phosphogluconate dehydrogenase, decarboxylating (Homo sapiens) (P52209 whole entry, looked up): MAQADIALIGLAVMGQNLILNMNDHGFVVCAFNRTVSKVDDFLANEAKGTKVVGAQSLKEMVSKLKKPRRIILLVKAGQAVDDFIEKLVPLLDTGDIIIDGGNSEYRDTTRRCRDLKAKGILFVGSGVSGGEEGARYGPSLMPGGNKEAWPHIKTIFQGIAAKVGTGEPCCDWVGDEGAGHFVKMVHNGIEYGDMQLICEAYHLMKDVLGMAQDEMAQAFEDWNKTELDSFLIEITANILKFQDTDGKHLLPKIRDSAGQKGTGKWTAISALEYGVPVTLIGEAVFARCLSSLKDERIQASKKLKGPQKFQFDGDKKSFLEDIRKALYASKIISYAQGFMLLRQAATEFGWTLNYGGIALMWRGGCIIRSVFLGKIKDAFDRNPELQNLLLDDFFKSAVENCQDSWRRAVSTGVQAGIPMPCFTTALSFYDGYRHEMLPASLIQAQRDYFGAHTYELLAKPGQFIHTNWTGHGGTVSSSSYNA
Chain of Mitogen-activated protein kinase 7 (Homo sapiens) (Q13164 whole entry, looked up, the tested form may be a part): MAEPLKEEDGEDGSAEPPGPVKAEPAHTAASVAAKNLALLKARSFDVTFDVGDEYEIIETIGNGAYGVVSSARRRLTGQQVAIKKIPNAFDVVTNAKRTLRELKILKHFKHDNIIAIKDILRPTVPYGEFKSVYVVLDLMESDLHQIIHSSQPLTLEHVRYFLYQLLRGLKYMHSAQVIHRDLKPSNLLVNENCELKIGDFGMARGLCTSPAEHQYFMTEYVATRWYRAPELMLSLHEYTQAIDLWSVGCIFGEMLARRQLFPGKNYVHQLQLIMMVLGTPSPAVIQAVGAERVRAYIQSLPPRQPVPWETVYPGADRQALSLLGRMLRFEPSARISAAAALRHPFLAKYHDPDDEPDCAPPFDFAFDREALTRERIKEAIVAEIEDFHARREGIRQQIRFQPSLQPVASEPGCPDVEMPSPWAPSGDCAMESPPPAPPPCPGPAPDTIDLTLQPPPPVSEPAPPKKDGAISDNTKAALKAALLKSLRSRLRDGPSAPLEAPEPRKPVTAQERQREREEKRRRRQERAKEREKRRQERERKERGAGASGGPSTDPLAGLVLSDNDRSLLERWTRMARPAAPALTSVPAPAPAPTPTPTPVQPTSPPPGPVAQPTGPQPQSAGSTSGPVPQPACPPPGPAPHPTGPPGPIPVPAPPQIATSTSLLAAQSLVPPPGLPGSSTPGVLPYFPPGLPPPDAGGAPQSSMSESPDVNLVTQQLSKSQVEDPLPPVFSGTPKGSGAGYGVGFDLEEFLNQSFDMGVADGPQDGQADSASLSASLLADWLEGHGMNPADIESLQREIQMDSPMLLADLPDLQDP
Chain of NAD(+) hydrolase SARM1 (Homo sapiens) (Q6SZW1 whole entry, looked up, the tested form may be a part): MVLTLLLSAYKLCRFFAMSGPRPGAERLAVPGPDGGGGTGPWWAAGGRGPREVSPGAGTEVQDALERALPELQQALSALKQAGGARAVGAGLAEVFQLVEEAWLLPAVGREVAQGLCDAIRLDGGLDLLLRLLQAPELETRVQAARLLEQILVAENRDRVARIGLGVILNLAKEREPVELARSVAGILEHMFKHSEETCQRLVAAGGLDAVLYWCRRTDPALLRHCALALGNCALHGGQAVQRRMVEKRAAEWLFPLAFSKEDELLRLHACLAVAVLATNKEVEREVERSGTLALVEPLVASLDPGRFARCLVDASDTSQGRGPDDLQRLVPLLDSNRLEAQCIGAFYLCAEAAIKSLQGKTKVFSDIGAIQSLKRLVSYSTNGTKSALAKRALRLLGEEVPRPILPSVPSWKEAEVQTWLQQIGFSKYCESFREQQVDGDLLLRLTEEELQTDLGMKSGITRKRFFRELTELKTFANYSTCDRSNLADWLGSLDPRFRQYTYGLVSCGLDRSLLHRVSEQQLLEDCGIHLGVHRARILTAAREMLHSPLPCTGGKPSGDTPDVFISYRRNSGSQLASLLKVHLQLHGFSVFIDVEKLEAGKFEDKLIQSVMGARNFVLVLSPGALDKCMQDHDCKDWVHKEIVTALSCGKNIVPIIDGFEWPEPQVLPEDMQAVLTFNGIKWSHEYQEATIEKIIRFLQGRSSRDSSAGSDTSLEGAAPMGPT

Turning to `OCCN1C[C@H](O)[C@@H](O)[C@H](O)[C@H]1CO`, the parasite load remaining in [1] was 103% (inactive). Besides, the viability in assay [1] worked out at 80%. Also, the fluorescence ratio was 1.05 (inactive) in assay [2] and 0.93 (inactive) in assay [5]. In addition, the inhibition in assay [3] was -1.98% (inactive); in assay [4], -4.72% (inactive); in [14], 6.33% (inactive). Further, the nuclear beta-catenin stimulation in assay [6] (at 10 µM) was -2.3% (inactive); in assay [6] (stimulation, at 2 µM), -1%. Moreover, in assay [7], the insulin secretion stimulation is 5.4% (inactive). Also, the viability decrease in assay [8] is -1.6% (inactive). In addition, the tube area decrease in assay [9] is 0.1% (inactive). For the same compound, the GLP1 secretion stimulation in assay [10] is -1.4% (inactive). In assay [11], the inhibition of viability was 0.6% (inactive). Also, the values for the viability decrease (inhibition) in assay [12] and in assay [13] were -1.7% (inactive) and 0.1% (inactive), respectively. Further, the z-score in assay [15] (setting [20]) was 0.074 (inactive); in assay [15] (setting [21]), 0.78. Moreover, the remaining NAD in assay [16] is 10 nM (inactive). Besides, in assay [17], the luciferase signal was 80 AU (inactive). In the assay on F380Y, the log fold change Tl+ flux was -0.0502 (inactive).

For `O=C1[C@H](CC[C@H](O)c2ccc(F)cc2)[C@@H](c2ccc(O)cc2)N1c1ccc(F)cc1`, the parasite load remaining in [1] is 62.8% (inactive). The viability in assay [1] is 65.3%. The fluorescence ratio was 0.97 (inactive) in [2] and 0.95 (inactive) in assay [5]. The inhibition was 2.77% (inactive) in assay [3], 3.75% (inactive) in [4] and -1.06% (inactive) in assay [14]. For the same compound, the nuclear beta-catenin stimulation in [6] (at 10 µM) was 4.5% (inactive); in assay [6] (stimulation, at 2 µM) it was -0.4%. For the same compound, in assay [7], the insulin secretion stimulation was 6% (inactive). For the same compound, in assay [8], the viability decrease was 20.8% (inactive). In addition, the tube area decrease in assay [9] was 19.9% (inactive). The GLP1 secretion stimulation in assay [10] was 7.4% (inactive). Moreover, the inhibition of viability in assay [11] is 32.6% (inactive). The viability decrease (inhibition) was 10.1% (inactive) in assay [12] and 18% (inactive) in assay [13]. Besides, the z-score in assay [15] (setting [20]) was -0.744 (inactive); in assay [15] (setting [21]), 0.307. In addition, the remaining NAD in assay [16] is 10 nM (inactive). Also, the luciferase signal in assay [17] is 44 AU (inactive). Also, the log fold change Tl+ flux with F380Y is 0.0275 (inactive).

On to `COc1cc(NC(C)CCCN)c2ncccc2c1` (configuration not stated), for which the fluorescence ratio in [2] was 0.96 (inactive); in assay [5], 0.86 (inactive). Also, the inhibition in [3] is -5% (inactive); in assay [4], 0.29% (inactive); in [14] it was -0.957% (inactive). Moreover, the nuclear beta-catenin stimulation was 1.4% (inactive) in [6] (at 10 µM) and 1.8% in assay [6] (stimulation, at 2 µM). The insulin secretion stimulation in assay [7] is 0.4% (inactive). Further, the viability decrease in assay [8] was 102% (active). In assay [9], the tube area decrease was 11.2% (inactive). Also, the GLP1 secretion stimulation in assay [10] is 2.7% (inactive). Further, the inhibition of viability in assay [11] is 97.2% (active). For the same compound, the figures for the viability decrease (inhibition) in [12] and in assay [13] were 71.5% (active) and 47.3% (inactive), respectively. Moreover, the red/green cell ratio (normalised) in assay [18] (actives lie on both sides, counts scaled to control wells, 1 = unselective) was 1.43 (inactive). The figures for the normalised cell number in [18] (measured here: epithelial PC-3E GFP cell survival) and in assay [18] (measured here: mesenchymal TEM4-18 mCherry cell survival) were 0.94 and 1.34, respectively. Also, the z-score in assay [15] (setting [20]) is -0.353 (inactive) and -0.329 (inactive) and 0.456 (inactive); in assay [15] (setting [21]), -0.221 and -0.189 and 1.47. In addition, the remaining NAD in [16] was 10 nM (inactive). The luciferase signal in assay [17] is 32 AU (inactive). Further, in the assay with F380Y, the log fold change Tl+ flux was -0.0858 (inactive).

`Nc1nc2ncc(CNc3ccc(C(=O)N[C@@H](CCC(=O)O)C(=O)O)cc3)nc2c(=O)[nH]1`: the fluorescence ratio in assay [2] is 0.95 (inactive); in [5], 0.92 (inactive). For the same compound, the results for the inhibition in assay [3], in assay [4] and in assay [14] were -2.27% (inactive), 11% (inactive) and -0.853% (inactive), respectively. In addition, the nuclear beta-catenin stimulation in [6] (at 10 µM) is 0.8% (inactive); in assay [6] (stimulation, at 2 µM), 0.5%. The insulin secretion stimulation in assay [7] was 2.4% (inactive). Besides, the viability decrease in [8] was -64.4% (inactive). The tube area decrease in assay [9] was 16.7% (inactive). In addition, in [10], the GLP1 secretion stimulation is -1.5% (inactive). Further, the inhibition of viability in assay [11] was -2.33% (inactive). Also, the results for the viability decrease (inhibition) in assay [12] and in [13] were 6.4% (inactive) and -8.5% (inactive), respectively. Further, the fold change in [19] (stronger effect = lower value, cell number ratio, induced over uninduced) is 0.937 (inactive) and 0.906 (inactive) and 0.91 (inactive); in assay [19] (measured here: relative caspase fold change +Dox/-Dox) it was 1.68 and 0.997 and 3.41. The cell count in assay [19] (measured here: total cells with miR-34 induction, stronger effect = lower value) was 10800 and 8990 and 11200; in [19] (measured here: total cells without miR-34 induction), 11600 and 9920 and 12300. Further, the figures for the z-score in assay [15] (setting [20]) and in assay [15] (setting [21]) were 0.332 (inactive) and -0.293, respectively. The remaining NAD in assay [16] is 10 nM (inactive). For the same compound, the luciferase signal in assay [17] was 188 AU (inactive). The log fold change Tl+ flux in the assay on F380Y is -0.0861 (inactive).

As a reminder, the viability is a per cent measure of how many cells are alive, often set against a control. Usually inhibition stands for the drop in the measured response relative to a control, in per cent.
